Measurements reported in PubChem BioAssay AID1159580 (chemical genetic matrix, 2015).
Values joined by “and” are separate entries in the source; they are usually repeats but may differ in a detail not shown here. Equal entries are not always repeated. The campaign covered roughly 5,500 compounds. About 2,000 (36%) were called active. Another 18% or so got no clear call; they are omitted. Rule as the data show it: active = normalized growth mostly below about 0.91 (no sharp cut-off); inconclusive = no clear call, values can overlap the other calls; inactive = mostly above about 0.92. Some of the results follow.

Assay: chemical genetic growth profiling, strain panel (AID 1159580);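 also: tested at 20 µM; growth read once vehicle control cultures reached saturation at 30 °C; 1 = growth at the plate median or of vehicle wells; lower values mean less growth of the strain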
Conditions: S. cerevisiae deletion strains, growth OD

Measured: normalized growth

C[C@]12CCC3c4ccc(O)cc4CCC3C1CCC2=O (stereo partly drawn)
active: locus YDL074C, strain BRE1, active compounds read low 0.766 | locus YDR137W, strain rgp1, active compounds read low 0.682 | locus YDR162C, strain NBP2, active compounds read low 0.761 | locus YDR195W, strain ref2 1.26 [resistant] | locus YDR392W, strain spt3, active compounds read low 0.625
inactive: locus YAL013W, strain DEP1, active compounds read low 0.968 | locus YAL021C, strain ccr4, active compounds read low 1 | locus YAL026C, strain drs2, active compounds read low 0.993 | locus YAL030W, strain snc1, active compounds read low 1.01 | locus YBL061C, strain skt5, active compounds read low 0.999 | locus YBR009C, strain hhf1, active compounds read low 0.953 | locus YBR021W, strain FUR4, active compounds read low 0.875 | locus YBR023C, strain chs3, active compounds read low 1.01 | locus YBR171W, strain sec66, active compounds read low 0.992 | locus YBR229C, strain ROT2, active compounds read low 0.96 | locus YBR231C, strain swc5, active compounds read low 0.975 | locus YBR279W, strain paf1, active compounds read low 0.988 | locus YCL011C, strain gbp2, active compounds read low 1.01 | locus YCL016C, strain dcc1, active compounds read low 1.01 | locus YCL029C, strain bik1, active compounds read low 0.952 | locus YCL061C, strain MRC1, active compounds read low 1.01 | locus YCL069W, strain vba3, active compounds read low 1 | locus YCR088W, strain abp1, active compounds read low 1.01 | locus YDL005C, strain med2, active compounds read low 1.02 | locus YDL035C, strain GPR1, active compounds read low 0.87 | locus YDL040C, strain nat1, active compounds read low 1.01 | locus YDL101C, strain DUN1, active compounds read low 0.987 | locus YDL134C, strain PPH21, active compounds read low 0.901 | locus YDL185W, strain tfp1, active compounds read low 0.96 | locus YDL192W, strain arf1, active compounds read low 0.98 | locus YDR001C, strain nth1, active compounds read low 1.02 | locus YDR069C, strain doa4, active compounds read low 0.993 | locus YDR101C, strain arx1, active compounds read low 0.923 | locus YDR159W, strain sac3, active compounds read low 0.959 | locus YDR297W, strain sur2, active compounds read low 1.01 | locus YDR318W, strain mcm21, active compounds read low 0.967 | locus YDR334W, strain swr1, active compounds read low 1.02 | locus YDR335W, strain msn5, active compounds read low 0.998 | locus YDR388W, active compounds read low 0.987 | locus YDR502C, strain sam2, active compounds read low 0.939 | locus YEL003W, strain gim4, active compounds read low 0.942 | locus YEL037C, strain rad23, active compounds read low 1.01 | locus YEL061C, strain CIN8 (second series), active compounds read low 1 | locus YEL061C, strain CIN8, active compounds read low 0.997 | locus YER015W, strain faa2, active compounds read low 1.01 | locus YER016W, strain bim1, active compounds read low 0.978 | locus YER110C, active compounds read low 0.985 | locus YER111C, strain swi4, active compounds read low 1.02 | locus YER155C, strain BEM2 (second series), active compounds read low 0.905 | locus YER155C, strain BEM2, active compounds read low 1 | locus YER167W, strain BCK2, active compounds read low 1.03 | locus YFR010W, strain ubp6, active compounds read low 1 | locus YGL078C, strain dbp3, active compounds read low 0.969 | locus YGL086W, strain mad1, active compounds read low 0.959 | locus YGL167C, strain pmr1, active compounds read low 1.03 | locus YGL173C, strain kem1, active compounds read low 0.963 | locus YGL227W, strain vid30, active compounds read low 1.03 | locus YGL240W, strain doc1, active compounds read low 0.944 | locus YGL248W, strain PDE1, active compounds read low 0.962 | locus YGL253W, strain hxk2, active compounds read low 0.951 | locus YGR135W, strain pre9, active compounds read low 1.02 | locus YGR252W, strain gcn5, active compounds read low 0.874 | locus YHR013C, strain ard1, active compounds read low 1.01 | locus YHR027C, strain rpn1, active compounds read low 1 | locus YHR030C, strain SLT2, active compounds read low 1.01 and 0.986 | locus YHR079C, strain IRE1 (second series), active compounds read low 0.992 | locus YHR079C, strain IRE1, active compounds read low 0.989 | locus YHR094C, strain hxt1, active compounds read low 0.999 | locus YHR129C, strain ARP1, active compounds read low 1.01 | locus YHR142W, strain chs7, active compounds read low 0.949 | locus YHR200W, strain rpn10, active compounds read low 0.984 | locus YIL066C, strain RNR3, active compounds read low 0.982 | locus YIL073C, strain SPO22, active compounds read low 0.94 | locus YIL125W, strain kgd1, active compounds read low 0.986 | locus YIR030C, strain dcg1, active compounds read low 1.02 | locus YJL092W, strain hpr5, active compounds read low 1.02 | locus YJL095W, strain BCK1 (second series), active compounds read low 1.01 | locus YJL095W, strain BCK1, active compounds read low 0.919 and 0.992 | locus YJL115W, strain asf1, active compounds read low 1.02 | locus YJL129C, strain trk1, active compounds read low 1.03 | locus YJL134W, strain LCB3, active compounds read low 0.992 | locus YJL154C, strain vps35, active compounds read low 1.02 | locus YJL164C, strain tpk1, active compounds read low 0.957 | locus YJL166W, strain qcr8, active compounds read low 0.987 | locus YJL168C, strain set2, active compounds read low 1 | locus YJL187C, strain SWE1 (second series), active compounds read low 0.969 | locus YJL187C, strain SWE1, active compounds read low 1.01 | locus YJR043C, strain POL32, active compounds read low 0.937
